Data on 38 compounds can be found in PubChem BioAssay.

For some assays here: Entries with a potency or affinity are not part of this list. Calls of active or inactive are those of the source. Unless noted, no cut-off is given here; in the data, nearly all actives have IC50 up to about 0.98 µM.

Tested on in one experiment: not listed separately
As to the kind of experiment: inhibition of 3D7 malaria parasite growth – strain 3D7 (AID 2306; call rule not given here;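 note: 0% = DMSO wells and 100% = chloroquine plus artemisinin control wells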). Conditions: P. falciparum 3D7 erythrocytic growth, LDH absorbance, 72 h; at 2 µM; hits give high values.
For `O=C(NCc1cccc(Cl)c1)c1ccc(CNC2CCN(Cc3ccccc3)CC2)cc1`, the growth inhibition was 100% (active). Still for that read-out and setting: as for `CS(=O)(=O)N(c1ccc(F)cc1)c1cc(C(=O)N[C@@H](Cc2ccccc2)[C@H](O)CNCc2cccc(C(F)(F)F)c2)cc(N2CCCC2=O)c1`, the figure is 91% (active); as for `Cc1ccc(S(=O)(=O)c2nc(S(=O)(=O)c3ccccc3)sc2NCC2CCCO2)cc1` (stereo not drawn), 88% (active).

The target of another experiment is Calcium-dependent protein kinase 1 (Plasmodium falciparum (isolate 3D7)) (UniProt P62344). Kind of experiment: PfCDPK1 kinase inhibitors, biochemical, TCAMS library (AID 1159585).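 Note: inhibitors leave more ATP so luminescence rises with inhibition.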 The conditions noted are these: recombinant PfCDPK1, Kinase-Glo ATP depletion luminescence. (Kinase-Glo measures the ATP left after a reaction by luminescence.)
Calcium-dependent protein kinase 1 (Plasmodium falciparum (isolate 3D7)), sequence (P62344 whole entry, looked up): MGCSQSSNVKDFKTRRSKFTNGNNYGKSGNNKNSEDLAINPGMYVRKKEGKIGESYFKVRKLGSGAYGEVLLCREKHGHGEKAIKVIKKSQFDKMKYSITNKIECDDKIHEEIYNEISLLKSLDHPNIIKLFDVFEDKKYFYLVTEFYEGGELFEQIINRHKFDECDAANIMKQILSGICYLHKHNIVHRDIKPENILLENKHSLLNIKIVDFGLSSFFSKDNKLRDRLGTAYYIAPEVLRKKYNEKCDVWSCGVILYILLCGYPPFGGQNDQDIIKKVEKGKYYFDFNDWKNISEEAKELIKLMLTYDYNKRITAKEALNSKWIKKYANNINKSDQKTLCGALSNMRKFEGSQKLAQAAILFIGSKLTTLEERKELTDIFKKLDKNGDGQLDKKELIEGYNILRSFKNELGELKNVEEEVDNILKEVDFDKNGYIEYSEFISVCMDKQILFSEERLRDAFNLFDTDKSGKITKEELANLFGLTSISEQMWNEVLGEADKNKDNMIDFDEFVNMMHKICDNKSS
`CC[C@@H]([C@@H](Cc1cc2ccccc2s1)C(=O)N[C@@H](CCCCNC(=O)OCc1ccccc1)C(=O)Nc1ccccn1)N(O)C=O`: the outcome was inactive.

As for `CC(C)(C)c1ccc(C(=O)N2CCC3(CC2)C(=O)N(CC(=O)NCC2CCCO2)CN3c2ccccc2)cc1` (stereo not drawn), the result was inactive. Same read-out and setting: the result for `NC(=O)c1cccc(CNC(=O)NC[C@H]2CN(Cc3ccc(Cl)c(Cl)c3)CCO2)c1` reads “inactive”. The same measure, in the same setting: as for `Cc1cc(Nc2cccc(Cl)c2)nc2ccc(NC(=O)c3ccc(=O)[nH]c3)cc12`, the entry is “inactive”; as for `COc1ccc(NC(=O)Nc2ccc(-c3cccc(-c4nc5c(C)cccc5[nH]4)c3)cc2)cc1`, “inactive”; as for `CN(C)CCN(Cc1ccccc1-c1ccc(CNCCc2ccccc2)cc1)C(=O)NC1CCCCC1`, “inactive”. Same read-out and setting: as for `CN1CCC(N(Cc2ccc(-c3ccc(C(F)(F)F)cc3)nc2)C(=O)Cn2c(CCc3cccc(F)c3F)cc(=O)c3ccccc32)CC1`, the entry is “inactive”; as for `CC(c1cccc(S(=O)(=O)NCc2cccc(C(F)(F)F)c2)c1)N1CCC(N2CCCCC2)CC1` (stereo not drawn), “inactive”.

In the case of `CCCn1c(Sc2ccc(C#N)c([N+](=O)[O-])c2)nnc1-c1ccc(OC)cc1`, the outcome was inactive. Still for that read-out and setting: the result for `CCOC(=O)C(C(C)=O)C(c1ccccc1)C(C(C)=O)C(=O)OCC` (stereo not drawn) reads “inactive”; that for `FC(F)(F)c1ccc2nc(-c3cccc(-c4ccc(CNCCc5ccncc5)cc4)c3)[nH]c2c1`, “inactive”; that for `CC(C)c1nc(N2CCN(C(=S)NCc3ccccc3)CC2)c(C#N)c2c1COC(C)(C)C2`, “inactive”.

For `O=C(NCCc1ccc(Cl)c(Cl)c1)[C@@H]1CCCN1C(=O)c1ccc(O)c(-c2ccc(Cl)c(Cl)c2)c1`, the result was inactive. For the compound `NCC1CCCN1Cc1cccc(-c2ccc(-c3nc4ccc(C(F)(F)F)cc4[nH]3)s2)c1` (stereo not drawn), the result was inactive. Still for that read-out and setting: the result for `CN(CCCNc1ccc(C(=O)Nc2ccc(C(F)(F)F)cc2)cc1[N+](=O)[O-])Cc1ccccc1` reads “inactive”; that for `Cc1ccc(-c2cc(C(=O)Nc3ccc(S(=O)(=O)N4CCCCC4C)cc3)[nH]n2)c(O)c1` (stereo not drawn), “inactive”; that for `COc1ccccc1-c1cccc(Nc2c(Nc3ccc(Cl)cc3)c(=O)c2=O)c1`, “inactive”. Still for that read-out and setting: as for `O=C(Nc1cccnc1)c1cc(-c2cc(Cl)ccc2O)n[nH]1`, the entry is “inactive”. With `Cc1ccc(NC(=O)c2ccc(CN3CCCN(CC4CCCCC4)CC3)cc2)cc1C`, the result was inactive. `Cc1cc(N2CCN(C(=O)OC(C)(C)C)CC2)ccc1N`: the outcome was inactive. In the case of `O=C1CSc2ccc(CNC3CCN(CCc4c(F)cnc5ccc(F)cc45)CC3)nc2N1`, the result was inactive. The same measure, in the same setting: the result for `CCN(CC)CCOc1c(Cl)cc(Cl)cc1CNCCCNc1cc(=O)c2ccccc2[nH]1` reads “inactive”; that for `Cc1cc(NC(=O)NCCN2CCC(NS(=O)(=O)c3ccc(Br)cc3)C2)c2ccccc2n1` (stereo not drawn), “inactive”. For `Cc1cc(N[C@@H](Cc2ccccc2)C(=O)Nc2ccccc2)nc(NCCc2cccnc2)n1`, the outcome was inactive. The same measure, in the same setting: as for `COc1ccc(C2CCN(CCCNC(=O)c3ccc(NC(=O)c4ccc(Cl)cc4)cc3)CC2)c(OC)c1`, the entry is “inactive”.

As to `COc1ccccc1CCNc1nc(C)cc(N[C@@H](Cc2ccccc2)C(=O)NCCCOC(C)C)n1`, the result was inactive.

Regarding `Cc1ccccc1C(O)CNc1ccnc(Nc2cccc(C#N)c2)n1` (stereo not drawn), the result was inactive. On the same count and under the same terms, as for `COc1cc2nc(Nc3ccc(C)cc3)nc(Nc3ccc(C)cc3)c2cc1OC`, the entry is “inactive”; as for `CC(CCCCC(=O)Nc1ccc(CC(C)NCCc2cccc(Cl)c2)cc1)NCCc1cccc(Cl)c1` (stereo not drawn), “inactive”. Still for that read-out and setting: the result for `CCc1cn2c3c(cc(C(=O)N[C@@H](Cc4ccccc4)[C@H](O)CN[C@@H](C)CC)cc13)N(C)S(=O)(=O)CC2` reads “inactive”. On the same count and under the same terms, as for `CCOc1ccc(NC(=O)c2ccc(CN3CCCN(Cc4cccc(O)c4)CC3)cc2)cc1`, the entry is “inactive”. For `Cc1cccc2[nH]c(-c3ccc(-c4ccc(CN5CCC(C(N)=O)CC5)cc4)s3)nc12`, the result was inactive. The same measure, in the same setting: as for `CN(Cc1cc(C(F)(F)F)cc(C(F)(F)F)c1)C(=O)C(Cc1ccc(F)cc1)C1CCCNC1` (stereo not drawn), the entry is “inactive”; as for `Cc1cccc2[nH]c(-c3cccc(-c4cccc(NC(=O)c5ccncc5)c4)c3)nc12`, “inactive”; as for `Oc1c(Cl)cc(-c2ccccc2)cc1CNC1CCCCC1`, “inactive”.
